# Source: PubChem BioAssay (The Scripps Research Institute Molecular Screening Center)
# DAX1 inh-1: blocks DAX1 repression of SF-1 activated StAR promoter. actives 1.1% (n = 370,000). HEK293T StAR-luciferase reporter, SF-1/DAX-1 repression relief. AID 652010. inhibition, % at 6.8 µM;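 active means inhibition above the mean over all tested compounds plus 3 SD, cut at about 3.6% in these data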;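 further: higher inhibition means more luminescence from relief of DAX-1 repression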
# hgDAF12 agonist: agonists of H. glycines DAF-12 nuclear receptor; HEK293 GAL4-hgDAF12 UAS-luciferase reporter, agonist luminescence; normalized to butyrate control; activation, % at 6.8 µM; actives 1.8% (n = 370,000); AID 687014;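 active means activation above a cutoff set at the mean of all screened compounds plus 3 SD, cut at about 10% in these data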
# hcDAF12 agonist: H. contortus DAF-12 activation, primary screen; activation, % at 6.8 µM; HEK293 hcDAF-12 lit1-tk-luc reporter, luminescence; 0% DMSO, 100% Δ7-dafachronic acid; actives 1.4% (n = 370,000);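 active means activation above the mean of all tested compounds plus 3 SD, cut at about 5.5% in these data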
# DAX1 inh-2: NR0B1 (DAX1) inhibition; P51843; HEK293 Gal4-DAX1 luciferase reporter, luminescence; inhibition, % at 6.75 µM; actives 0.99% (n = 340,000); AID 504766;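 active means inhibition above the mean over all tested compounds plus 3 SD, cut at about 4.2% in these data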;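 further: inhibition shows as a rise in luminescence from relieved DAX1 repression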
# Target sequence (P51843 207-470 limits assumed): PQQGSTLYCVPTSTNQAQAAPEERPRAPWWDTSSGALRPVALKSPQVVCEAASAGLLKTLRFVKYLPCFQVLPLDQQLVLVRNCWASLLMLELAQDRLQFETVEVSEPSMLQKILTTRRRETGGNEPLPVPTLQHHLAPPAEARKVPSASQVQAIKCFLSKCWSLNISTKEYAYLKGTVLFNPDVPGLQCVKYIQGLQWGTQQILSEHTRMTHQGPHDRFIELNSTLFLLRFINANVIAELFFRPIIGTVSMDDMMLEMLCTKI
# ssDAF-12 act: S. stercoralis DAF-12 activation, primary screen; HEK293 ssDAF-12/GRIP1 lit1-tk-luc reporter, luminescence; % of 3 µM dafachronic acid response; activation, % at 6.8 µM; actives 1% (n = 370,000); AID 652126;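 active means activation above the mean over all tested compounds plus 3 SD, cut at about 0.9% in these data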
# A number is an active result; - = inactive; . = no result shown. Compounds with a hit are over-represented: about 4.1% of the library has one in this group of screens.
SMILES,DAX1 inh-1,hgDAF12 agonist,hcDAF12 agonist,DAX1 inh-2,ssDAF-12 act
CN(C)S(=O)(=O)c1ccc(NC(=O)c2ccccn2)cc1,-,12.6,-,-,-
COc1ccc(NC(=O)c2ccco2)cc1NC(=O)COc1ccccc1,-,-,-,-,-
COc1ccc(-c2cc(C(=O)Nc3cccc(Cl)c3)no2)cc1,-,-,-,4.2,-
O=[N+]([O-])c1ccc(O)c(/C=N/n2cnnc2)c1,-,-,-,5.1,-
CCSc1nnc(NC(=O)c2ccc3ccccc3n2)s1,-,-,6.3,-,1.0
COC(=O)c1ccc(N=NNc2ccccc2)cc1,4.1,11,-,-,-
COc1cc(NC(=O)c2nnn(Cc3ccc(SC)cc3)c2N)cc(OC)c1,-,-,-,4.2,-
O=C(CSc1nnc(-c2cccnc2)o1)c1cc2ccccc2oc1=O,-,12.3,-,-,-
C/C(CC(=O)Nc1ccc(Br)cc1)=N\NC(=O)c1cccc(O)c1,-,-,-,5.7,-
CCn1c(SCc2nc3ccccc3s2)nnc1-c1ccccc1,-,-,-,-,-
CCc1noc2cc(-c3ccccc3)n(C)c(=O)c12,-,13,-,.,-
O=S1(=O)c2c(cccc2N2CCSCC2)Oc2ccccc2CN1Cc1cn(Cc2ccc(C(F)(F)F)cc2)nn1,-,-,-,.,-
O=C(COC(=O)COc1ccccc1[N+](=O)[O-])Nc1ccc(S(=O)(=O)N2CCCCC2)cc1,-,-,-,-,1.2
O/N=C/c1ccc2ccccc2n1,-,-,-,-,-
CC(=O)NC(c1ccccc1)c1nc(/C=C/c2ccccc2)cs1 (configuration not stated),-,-,-,.,-
CC(C)CCSc1nc2ccccc2[nH]1,-,13.0,-,-,-
CC(C)(C)c1ccc(S(=O)(=O)N2CCCC(C(=O)NCc3ccco3)C2)cc1 (configuration not stated),-,-,-,.,-
COc1cccc(OCc2cc(C(=O)N(C)Cc3nc(C)cs3)no2)c1,4.5,-,-,-,-
C=CCc1c(C)nc2c(-c3ccccc3)cnn2c1N1CCOCC1,-,-,5.6,-,-
C[C@H](O)[C@@H]1CN2CCc3ccc(N4CCOCC4)cc3[C@@H]2C[C@@H]1N(C)C(=S)NCCc1ccccc1,-,-,-,.,-
Cc1ccc(NC(=O)Cc2cccc(OC(F)(F)F)c2)c(S(=O)(=O)N2CCOCC2)c1,-,-,-,.,-
Cc1ccc(-c2ccc(SCC(=O)NC3CCCC3)nn2)cc1,-,-,-,-,-
CC(C)c1nnc(NC(=O)c2cccc(NC(=O)C(F)(F)F)c2)s1,-,12.2,-,-,-
CN(C)S(=O)(=O)c1ccc2c(c1)c(=O)c(C(=O)NCCCN1CCCCCC1)cn2C,-,-,-,5.2,-
Cc1cc(N2CCOCC2)n2ncc(-c3ccc(Cl)cc3)c2n1,-,-,-,6.7,-
SMILES,DAX1 inh-1,hgDAF12 agonist,hcDAF12 agonist,DAX1 inh-2,ssDAF-12 act
Nc1nc(SCc2ccccc2)cc(SCc2ccccc2)n1,-,11.8,-,-,-
CCC(=O)N1CCC1(C)C(=O)Nc1cccc(OC)c1OC (configuration not stated),-,-,-,.,-
Cc1c(C(=O)N(C)Cc2ccc(F)cc2)sc(=O)n1Cc1ccccc1C#N,-,-,-,.,-
CCN1CCCCC(NC(=O)c2ccc(C)cc2)C1=O (configuration not stated),-,-,-,.,-
CN(C)/N=C/c1ccc(OS(=O)(=O)c2ccccc2)cc1,-,11,-,-,-
Cc1cc(Br)ccc1OCc1nnc(-c2ccccc2)o1,-,-,-,.,-
Cc1ccc(-c2nc3c4ccccc4ccn3c2Cc2cccc(F)c2)cc1,-,-,-,.,-
CCC1=C(NCc2ccccc2)COC1=O,-,-,-,4.3,-
COC(=O)C1CN(Cc2ccc(OC)cc2)CCS(=O)(=O)N1Cc1ccc(C)cc1 (configuration not stated),-,-,-,.,-
Cc1noc(NS(=O)(=O)c2ccc(N/C=C\C(=O)c3cccc4ccccc34)cc2)c1C,-,-,-,6.6,-
CN1CCN(c2nc(-c3ccc(C(C)(C)C)cc3)nc3ccccc23)CC1,-,-,6.2,-,-
CC(C)(C)c1ccc(OCc2nc(-c3ccccn3)no2)c(Br)c1,-,11,-,-,-
CC(C)C(=O)N1CCCC1(C)C(=O)NCc1ccc(Cl)cc1 (configuration not stated),-,-,-,.,-
COc1cc(NC(=O)C(C)(C)C)c(C(=O)OCC(=O)Nc2cc(C)on2)cc1OC,-,-,-,-,-
COc1ccc(/C=C/C(=O)Nc2cc(C)nn2-c2nc3ccccc3[nH]2)cc1,-,-,-,-,-
O=C(O)c1[nH]c2ccccc2c1C(c1ccccc1)c1c(C(=O)O)[nH]c2ccccc12,-,-,-,-,-
CC(C)NC(=O)c1ccc(NC(=O)CC2SC(N3CCCCC3)=NC2=O)cc1 (configuration not stated),-,-,-,-,1.7
O=C(CCCN1C(=O)S/C(=C\C=C\c2ccccc2)C1=O)Nc1ccc(C(=O)O)cc1,-,-,-,-,-
CNc1nc(N)c([N+](=O)[O-])c(NCC2CCCO2)n1 (configuration not stated),-,-,-,5.2,-
Cc1ccc(NC(=O)Cn2nnc(-c3ccccc3F)n2)c(C)c1,-,-,-,.,-
COc1ccc(NC(=O)c2ccco2)cc1NC(=O)COc1ccccc1[N+](=O)[O-],-,-,-,4.6,-
CN(CCOC(=O)c1cc2ccccc2o1)C1CN(Cc2cn(Cc3ccccc3Cl)nn2)S(=O)(=O)C1 (configuration not stated),-,-,-,.,-
CCOC(=O)N1CCC(N2CC34C=CC(O3)C(C(=O)O)C4C2=O)CC1 (configuration not stated),-,-,-,4.3,-
c1ccc2nc(-c3ccc(N4CCOCC4)cc3)ccc2c1,3.8,-,6.3,-,-
C[C@H]1COc2cc(N3CCSCC3)ccc2S(=O)(=O)N1C,-,-,-,.,-
CCOC(=O)[C@]12CCCC=C1N(Cc1ccc(OC)cc1)C(=O)[C@@H]2CC(=O)NCCCOC,-,-,-,.,-
COc1ccc(/C=C/C(=O)Nc2cc(C)nn2-c2nc3ccccc3n2Cc2cccc([N+](=O)[O-])c2)cc1,-,-,-,-,1.0
COC(=O)C1CN(CC(C)C)CCS(=O)(=O)N1Cc1ccc(Cl)cc1 (configuration not stated),-,-,-,.,-
